In paper PMC7862700, “An all-to-all approach to the identification of sequence-specific readers for epigenetic DNA modifications on cytosine” one finds binding signal data, which are given here for one sequence.

Common to all, as to experiment: DAPPL (digital affinity profiling via proximity ligation, sequencing); 10 mM Tris-HCl pH 7.5, 50 mM NaCl, 1 mM DTT, 4% glycerol, room temperature, 30 min; GST-TFs on glutathione beads, 16-mer random dsDNA library, 0.1% formaldehyde crosslink after washing; high values mean tight binding
Test [1] addresses T1, FEV (Homo sapiens, UniProt Q99581 1-238).
T1 sequence: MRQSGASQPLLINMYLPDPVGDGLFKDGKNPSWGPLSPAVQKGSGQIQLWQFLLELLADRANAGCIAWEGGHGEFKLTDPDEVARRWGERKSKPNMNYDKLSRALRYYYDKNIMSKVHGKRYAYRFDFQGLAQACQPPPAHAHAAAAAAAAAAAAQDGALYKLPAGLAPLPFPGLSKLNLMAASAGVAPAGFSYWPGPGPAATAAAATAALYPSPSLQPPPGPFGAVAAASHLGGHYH
The note with it: protein: recombinant; tags: N-terminal GST; dsDNA, one strand shown. In short, it runs like this:
(§1)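 After expression in yeast as GST fusions, human transcription factors were bound to glutathione beads, DNA-barcoded and mixed with a tag-only sample. The pools were incubated with 200 nmole of a 16-mer random double-stranded DNA library in Tris/NaCl/DTT/glycerol buffer (30 min, room temperature), washed and crosslinked with 0.1% formaldehyde. Proximity ligation with BsaI/T4 ligase ran for 1 h at 37 °C, before PCR amplification and sequencing on an Illumina NextSeq500. Binding signal is a hexamer's read frequency for a factor divided by its frequency for the tag-only sample.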

In test [2] the target is ETV5 (Homo sapiens, UniProt P41161 1-510). As to conditions: protein: recombinant; tags: N-terminal GST; dsDNA, one strand shown. The essentials:
as §1

The target of test [3] is HSF1 (Homo sapiens, UniProt Q00613 1-529). The note with it: protein: recombinant; tags: N-terminal GST; chain copies: 3; dsDNA, one strand shown. The essentials:
as §1

Test [4] deals with T2, SPIC (Homo sapiens, UniProt Q8N5J4 1-248).
T2 sequence: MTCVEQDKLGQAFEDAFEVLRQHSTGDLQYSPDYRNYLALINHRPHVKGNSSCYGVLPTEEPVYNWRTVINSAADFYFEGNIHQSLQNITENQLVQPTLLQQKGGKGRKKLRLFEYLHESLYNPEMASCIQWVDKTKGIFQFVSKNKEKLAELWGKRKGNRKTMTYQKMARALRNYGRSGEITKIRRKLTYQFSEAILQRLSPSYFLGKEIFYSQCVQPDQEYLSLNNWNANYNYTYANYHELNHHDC
As to conditions: protein: recombinant; tags: N-terminal GST; dsDNA, one strand shown. The essentials: as §1

Test [5] deals with ELF4 (Homo sapiens, UniProt Q99607 1-663). As to conditions: protein: recombinant; tags: N-terminal GST; dsDNA, one strand shown. In short, it runs like this:
as §1

The target in test [6] is T3, ELK4 (Homo sapiens, UniProt P28324-2 1-405).
T3 sequence: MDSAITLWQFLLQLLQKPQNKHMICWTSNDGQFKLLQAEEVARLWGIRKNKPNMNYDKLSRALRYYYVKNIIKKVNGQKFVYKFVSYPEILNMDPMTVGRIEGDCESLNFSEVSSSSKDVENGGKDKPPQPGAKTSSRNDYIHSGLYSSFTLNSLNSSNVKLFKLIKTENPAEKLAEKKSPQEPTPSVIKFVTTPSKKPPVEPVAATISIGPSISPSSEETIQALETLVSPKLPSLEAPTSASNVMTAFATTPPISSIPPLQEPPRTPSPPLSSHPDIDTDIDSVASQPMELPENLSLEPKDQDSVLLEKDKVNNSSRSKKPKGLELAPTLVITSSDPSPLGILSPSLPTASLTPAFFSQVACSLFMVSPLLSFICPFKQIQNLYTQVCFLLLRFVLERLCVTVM
The note with it: protein: recombinant; tags: N-terminal GST; dsDNA, one strand shown. In short, it runs like this:
as §1

Test [7] addresses T4, ETV2 (Homo sapiens, UniProt O00321 1-342).
T4 sequence: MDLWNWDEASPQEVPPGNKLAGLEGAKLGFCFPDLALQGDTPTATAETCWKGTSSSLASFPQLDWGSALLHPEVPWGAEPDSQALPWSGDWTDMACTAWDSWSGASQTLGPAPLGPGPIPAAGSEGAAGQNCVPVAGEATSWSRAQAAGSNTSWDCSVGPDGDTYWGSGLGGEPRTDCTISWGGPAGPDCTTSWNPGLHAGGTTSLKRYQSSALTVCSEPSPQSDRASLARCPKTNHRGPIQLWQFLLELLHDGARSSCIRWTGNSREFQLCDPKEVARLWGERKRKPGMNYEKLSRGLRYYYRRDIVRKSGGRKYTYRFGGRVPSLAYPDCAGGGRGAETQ
The note with it: protein: recombinant; tags: N-terminal GST; dsDNA, one strand shown. In short, it runs like this: as §1

Test [8] concerns the target T5, ELF3 (Homo sapiens, UniProt P78545 1-371).
T5 sequence: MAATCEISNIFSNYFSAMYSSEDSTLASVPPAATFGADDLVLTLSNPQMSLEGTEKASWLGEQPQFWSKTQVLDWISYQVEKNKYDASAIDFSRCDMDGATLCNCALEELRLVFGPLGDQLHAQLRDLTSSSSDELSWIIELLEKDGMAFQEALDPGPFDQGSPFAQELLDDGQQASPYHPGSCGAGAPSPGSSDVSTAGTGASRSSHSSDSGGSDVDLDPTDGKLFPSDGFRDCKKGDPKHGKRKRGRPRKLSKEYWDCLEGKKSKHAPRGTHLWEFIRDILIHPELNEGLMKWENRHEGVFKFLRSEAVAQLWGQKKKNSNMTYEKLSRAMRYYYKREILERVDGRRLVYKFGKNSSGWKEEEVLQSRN
The note with it: protein: recombinant; tags: N-terminal GST; dsDNA, one strand shown. The essentials: as §1

Test [9] addresses CRX (Homo sapiens, UniProt O43186 1-299). The note with it: protein: recombinant; tags: N-terminal GST; dsDNA, one strand shown. The essentials: as §1
Test [10] deals with ETV1 (Homo sapiens, UniProt P50549 1-477). As to conditions: protein: recombinant; tags: N-terminal GST; dsDNA, one strand shown. The essentials: as §1
Sequence of ETV1 (P50549 whole entry): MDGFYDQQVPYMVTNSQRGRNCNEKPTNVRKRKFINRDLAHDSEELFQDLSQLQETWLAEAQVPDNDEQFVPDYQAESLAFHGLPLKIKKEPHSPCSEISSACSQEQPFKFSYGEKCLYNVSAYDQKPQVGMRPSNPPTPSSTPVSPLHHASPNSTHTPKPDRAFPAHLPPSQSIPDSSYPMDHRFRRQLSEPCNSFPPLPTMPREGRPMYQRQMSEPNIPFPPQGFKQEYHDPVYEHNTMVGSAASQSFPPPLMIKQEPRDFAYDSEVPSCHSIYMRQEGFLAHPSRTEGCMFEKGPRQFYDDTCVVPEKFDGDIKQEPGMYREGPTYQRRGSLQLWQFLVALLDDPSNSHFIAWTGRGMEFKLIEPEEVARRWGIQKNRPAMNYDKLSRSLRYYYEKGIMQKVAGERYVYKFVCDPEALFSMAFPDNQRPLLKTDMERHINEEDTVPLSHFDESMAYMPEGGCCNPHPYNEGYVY
Test [11] has as its target T6, ERF (Homo sapiens, UniProt P50548 1-548).
T6 sequence: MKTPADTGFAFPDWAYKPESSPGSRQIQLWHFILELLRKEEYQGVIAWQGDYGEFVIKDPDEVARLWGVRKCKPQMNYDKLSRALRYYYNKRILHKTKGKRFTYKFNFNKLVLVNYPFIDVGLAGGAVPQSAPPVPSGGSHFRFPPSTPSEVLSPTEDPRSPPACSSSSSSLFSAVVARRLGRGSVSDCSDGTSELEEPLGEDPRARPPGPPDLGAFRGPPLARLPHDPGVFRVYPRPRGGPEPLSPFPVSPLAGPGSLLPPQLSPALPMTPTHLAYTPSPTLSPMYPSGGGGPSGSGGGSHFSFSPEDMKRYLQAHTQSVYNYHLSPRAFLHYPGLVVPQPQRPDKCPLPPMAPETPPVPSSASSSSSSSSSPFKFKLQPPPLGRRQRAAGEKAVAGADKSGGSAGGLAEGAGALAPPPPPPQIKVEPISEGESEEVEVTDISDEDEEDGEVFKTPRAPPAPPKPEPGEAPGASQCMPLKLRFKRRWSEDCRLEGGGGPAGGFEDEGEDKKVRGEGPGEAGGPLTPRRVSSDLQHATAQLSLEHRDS
The note with it: protein: recombinant; tags: N-terminal GST; dsDNA, one strand shown. In short, it runs like this:
as §1

The target in test [12] is T7, ETV3L (Homo sapiens, UniProt Q6ZN32 1-361).
T7 sequence: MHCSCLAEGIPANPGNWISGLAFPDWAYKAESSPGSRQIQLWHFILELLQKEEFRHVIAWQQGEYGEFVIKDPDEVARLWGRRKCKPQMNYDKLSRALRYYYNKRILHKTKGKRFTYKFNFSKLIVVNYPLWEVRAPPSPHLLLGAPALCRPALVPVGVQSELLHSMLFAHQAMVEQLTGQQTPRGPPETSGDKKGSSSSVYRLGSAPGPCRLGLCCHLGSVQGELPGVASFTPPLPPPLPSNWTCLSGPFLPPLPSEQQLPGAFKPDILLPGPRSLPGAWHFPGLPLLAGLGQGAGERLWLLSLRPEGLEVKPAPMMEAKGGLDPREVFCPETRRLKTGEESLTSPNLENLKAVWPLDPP
As to conditions: protein: recombinant; tags: N-terminal GST; dsDNA, one strand shown. In short, it runs like this:
as §1

Test [13] concerns the target T8, ETS2 (Homo sapiens, UniProt P15036 1-469).
T8 sequence: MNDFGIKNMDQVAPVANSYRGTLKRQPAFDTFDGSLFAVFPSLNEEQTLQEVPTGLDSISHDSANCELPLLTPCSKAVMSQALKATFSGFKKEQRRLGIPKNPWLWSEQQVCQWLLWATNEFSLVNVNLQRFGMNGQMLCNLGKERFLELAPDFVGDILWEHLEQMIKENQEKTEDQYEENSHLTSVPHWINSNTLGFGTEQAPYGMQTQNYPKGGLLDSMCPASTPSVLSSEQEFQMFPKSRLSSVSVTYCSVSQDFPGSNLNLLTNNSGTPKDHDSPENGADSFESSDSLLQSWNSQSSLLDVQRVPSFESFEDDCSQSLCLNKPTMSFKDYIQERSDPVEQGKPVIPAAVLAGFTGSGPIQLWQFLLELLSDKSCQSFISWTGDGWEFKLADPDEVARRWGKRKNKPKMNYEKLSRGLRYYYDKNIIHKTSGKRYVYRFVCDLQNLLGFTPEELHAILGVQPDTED
The note with it: protein: recombinant; tags: N-terminal GST; dsDNA, one strand shown. In short, it runs like this:
as §1

The target in test [14] is T9, SPDEF (Homo sapiens, UniProt O95238 1-335).
T9 sequence: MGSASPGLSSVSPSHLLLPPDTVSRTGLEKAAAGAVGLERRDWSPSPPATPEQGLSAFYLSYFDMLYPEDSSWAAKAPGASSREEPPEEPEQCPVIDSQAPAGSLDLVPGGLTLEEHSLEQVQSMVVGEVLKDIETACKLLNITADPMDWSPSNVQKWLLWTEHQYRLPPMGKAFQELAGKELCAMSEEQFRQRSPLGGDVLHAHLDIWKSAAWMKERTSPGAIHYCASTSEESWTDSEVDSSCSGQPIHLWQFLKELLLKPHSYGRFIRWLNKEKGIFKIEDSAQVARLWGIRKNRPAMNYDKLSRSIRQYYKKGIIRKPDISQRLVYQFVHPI
As to conditions: protein: recombinant; tags: N-terminal GST; dsDNA, one strand shown. The essentials:
as §1

In test [15] the target is T10, ETV7 (Homo sapiens, UniProt Q9Y603 1-341).
T10 sequence: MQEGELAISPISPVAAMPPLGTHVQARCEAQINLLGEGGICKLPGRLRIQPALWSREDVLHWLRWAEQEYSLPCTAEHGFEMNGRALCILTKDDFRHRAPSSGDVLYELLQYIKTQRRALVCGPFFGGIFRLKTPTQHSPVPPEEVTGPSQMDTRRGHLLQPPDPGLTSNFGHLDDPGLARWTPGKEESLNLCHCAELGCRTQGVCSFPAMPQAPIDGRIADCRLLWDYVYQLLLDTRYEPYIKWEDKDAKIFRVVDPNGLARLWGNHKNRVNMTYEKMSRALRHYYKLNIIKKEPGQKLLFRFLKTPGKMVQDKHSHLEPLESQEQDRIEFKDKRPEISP
As to conditions: protein: recombinant; tags: N-terminal GST; dsDNA, one strand shown. The essentials: as §1

The target in test [16] is T11, ELF5 (Homo sapiens, UniProt Q9UKW6-2 1-255).
T11 sequence: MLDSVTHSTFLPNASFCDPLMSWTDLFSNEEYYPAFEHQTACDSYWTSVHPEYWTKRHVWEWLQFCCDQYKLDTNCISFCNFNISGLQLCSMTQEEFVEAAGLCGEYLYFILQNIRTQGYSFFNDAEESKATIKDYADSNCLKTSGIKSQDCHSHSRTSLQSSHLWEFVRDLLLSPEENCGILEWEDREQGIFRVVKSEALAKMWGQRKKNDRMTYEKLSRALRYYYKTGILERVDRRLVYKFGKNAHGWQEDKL
As to conditions: protein: recombinant; tags: N-terminal GST; dsDNA, one strand shown. In short, it runs like this:
as §1

Test [17] deals with T12, ETV3 (Homo sapiens, UniProt P41162-2 1-143).
T12 sequence: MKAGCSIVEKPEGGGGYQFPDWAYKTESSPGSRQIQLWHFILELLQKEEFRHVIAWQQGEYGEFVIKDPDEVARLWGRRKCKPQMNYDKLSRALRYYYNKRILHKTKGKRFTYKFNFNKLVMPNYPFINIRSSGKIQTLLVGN
As to conditions: protein: recombinant; tags: N-terminal GST; dsDNA, one strand shown. The essentials: as §1

Test [18] addresses ETV6 (Homo sapiens, UniProt P41212 1-452). As to conditions: protein: recombinant; tags: N-terminal GST; dsDNA, one strand shown. The essentials: as §1

Sequence of ELF4 (Q99607 whole entry): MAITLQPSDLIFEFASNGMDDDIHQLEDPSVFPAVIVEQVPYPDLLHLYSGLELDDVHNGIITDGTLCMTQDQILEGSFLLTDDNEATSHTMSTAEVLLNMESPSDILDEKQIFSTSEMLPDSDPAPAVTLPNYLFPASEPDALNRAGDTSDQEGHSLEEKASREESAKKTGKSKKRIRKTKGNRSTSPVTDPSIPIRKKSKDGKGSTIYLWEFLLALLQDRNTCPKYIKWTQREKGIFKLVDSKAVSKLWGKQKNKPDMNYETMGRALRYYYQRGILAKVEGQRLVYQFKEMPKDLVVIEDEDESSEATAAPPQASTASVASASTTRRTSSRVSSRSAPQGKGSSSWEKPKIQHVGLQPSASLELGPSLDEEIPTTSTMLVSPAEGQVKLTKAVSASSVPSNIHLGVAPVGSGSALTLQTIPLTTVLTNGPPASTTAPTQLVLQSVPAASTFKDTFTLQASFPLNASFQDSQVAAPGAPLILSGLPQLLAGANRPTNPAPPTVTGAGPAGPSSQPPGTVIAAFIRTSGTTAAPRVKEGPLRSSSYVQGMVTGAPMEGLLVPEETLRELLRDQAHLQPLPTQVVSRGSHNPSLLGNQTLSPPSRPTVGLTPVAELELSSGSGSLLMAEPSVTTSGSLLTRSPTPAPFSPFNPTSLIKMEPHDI
Sequence of ETV6 (P41212 whole entry): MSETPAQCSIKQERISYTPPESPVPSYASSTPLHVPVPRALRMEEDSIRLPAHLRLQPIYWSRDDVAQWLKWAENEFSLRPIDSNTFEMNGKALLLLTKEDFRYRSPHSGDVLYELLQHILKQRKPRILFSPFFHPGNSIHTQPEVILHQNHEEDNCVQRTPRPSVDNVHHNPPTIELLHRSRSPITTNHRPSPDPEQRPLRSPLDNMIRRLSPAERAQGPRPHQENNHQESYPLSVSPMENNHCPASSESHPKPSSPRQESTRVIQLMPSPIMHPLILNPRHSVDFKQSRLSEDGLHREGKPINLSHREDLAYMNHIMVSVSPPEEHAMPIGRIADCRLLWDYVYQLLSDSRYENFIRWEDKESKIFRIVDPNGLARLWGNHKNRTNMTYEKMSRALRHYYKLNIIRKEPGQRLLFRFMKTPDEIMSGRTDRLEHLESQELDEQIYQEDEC
Sequence of HSF1 (Q00613 whole entry): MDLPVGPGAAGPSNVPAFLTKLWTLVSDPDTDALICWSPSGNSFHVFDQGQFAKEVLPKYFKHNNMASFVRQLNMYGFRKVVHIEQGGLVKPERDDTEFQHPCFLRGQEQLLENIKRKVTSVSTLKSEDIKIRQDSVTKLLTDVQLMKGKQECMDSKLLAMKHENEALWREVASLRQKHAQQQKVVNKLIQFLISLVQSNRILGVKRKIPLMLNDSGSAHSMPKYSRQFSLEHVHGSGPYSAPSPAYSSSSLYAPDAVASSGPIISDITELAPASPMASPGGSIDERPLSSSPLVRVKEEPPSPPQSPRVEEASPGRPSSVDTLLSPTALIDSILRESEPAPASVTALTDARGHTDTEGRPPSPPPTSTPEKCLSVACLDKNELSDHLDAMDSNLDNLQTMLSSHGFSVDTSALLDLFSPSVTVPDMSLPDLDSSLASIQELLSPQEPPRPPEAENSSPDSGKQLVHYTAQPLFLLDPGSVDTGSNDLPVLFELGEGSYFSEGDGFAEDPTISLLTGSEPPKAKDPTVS
Sequence of CRX (O43186 whole entry): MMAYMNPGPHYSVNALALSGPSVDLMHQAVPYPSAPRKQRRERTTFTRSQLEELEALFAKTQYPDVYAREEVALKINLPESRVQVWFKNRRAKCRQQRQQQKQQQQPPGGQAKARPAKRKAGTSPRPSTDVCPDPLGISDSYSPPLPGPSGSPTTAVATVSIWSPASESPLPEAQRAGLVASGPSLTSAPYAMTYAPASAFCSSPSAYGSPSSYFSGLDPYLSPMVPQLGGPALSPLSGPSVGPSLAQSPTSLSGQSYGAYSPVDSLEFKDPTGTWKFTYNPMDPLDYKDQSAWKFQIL
Sequence of ETV5 (P41161 whole entry): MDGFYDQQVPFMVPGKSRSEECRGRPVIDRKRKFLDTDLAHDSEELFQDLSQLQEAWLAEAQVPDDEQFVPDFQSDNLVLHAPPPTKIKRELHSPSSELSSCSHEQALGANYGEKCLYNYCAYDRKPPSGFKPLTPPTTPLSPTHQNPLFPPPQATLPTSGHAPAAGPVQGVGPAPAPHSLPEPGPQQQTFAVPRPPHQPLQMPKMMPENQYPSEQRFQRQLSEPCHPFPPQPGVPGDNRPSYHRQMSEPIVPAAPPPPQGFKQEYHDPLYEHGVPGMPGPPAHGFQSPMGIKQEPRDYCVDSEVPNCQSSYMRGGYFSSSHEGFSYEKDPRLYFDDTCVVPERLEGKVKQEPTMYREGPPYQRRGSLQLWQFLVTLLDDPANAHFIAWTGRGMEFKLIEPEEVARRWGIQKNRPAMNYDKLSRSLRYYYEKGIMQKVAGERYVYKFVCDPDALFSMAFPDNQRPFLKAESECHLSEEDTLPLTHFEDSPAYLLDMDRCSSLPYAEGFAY

In the case of TATTAT, the binding signal in test [1] is 1.12 fold enrichment (6-mer frequency, TF over GST control); in test [2], 1.3 fold enrichment (6-mer frequency, TF over GST control); in test [3], 1.69 fold enrichment (6-mer frequency, TF over GST control); in test [4] it was 1.35 fold enrichment (6-mer frequency, TF over GST control); in test [5], 1.27 fold enrichment (6-mer frequency, TF over GST control); in [6], 1.35 fold enrichment (6-mer frequency, TF over GST control). In addition, the binding signal was 1.32 fold enrichment (6-mer frequency, TF over GST control) in test [7]; 1.3 fold enrichment (6-mer frequency, TF over GST control) in [8]; 2.4 fold enrichment (6-mer frequency, TF over GST control) in test [9]; 1.26 fold enrichment (6-mer frequency, TF over GST control) in test [10]; 1.19 fold enrichment (6-mer frequency, TF over GST control) in test [11]; 1.24 fold enrichment (6-mer frequency, TF over GST control) in [12]. The binding signal was 1.16 fold enrichment (6-mer frequency, TF over GST control) in test [13]; 1.29 fold enrichment (6-mer frequency, TF over GST control) in test [14]; 1.28 fold enrichment (6-mer frequency, TF over GST control) in test [15]; 1.2 fold enrichment (6-mer frequency, TF over GST control) in test [16]; 1.27 fold enrichment (6-mer frequency, TF over GST control) in test [17]; 1.3 fold enrichment (6-mer frequency, TF over GST control) in test [18].
